Laboratory results as given in the supplement of paper PMC10849652.
Targets with a hit are over-represented here; the source holds about 7,900 in all. About 0.6% of all pairs of compound and target were hits. Unmarked numbers belong to inactive results.

How the values were obtained:
Test in all cases: log2 fold change, soluble protein after heating vs DMSO (PISA); higher = thermal stabilisation; K562 cells, 10 uM, 30 min; active = over 0.2 and 3.5 SD of the protein, either way, in both replicates (recomputed)
erlotinib = compound: C#Cc1cccc(Nc2ncnc3cc(OCCOC)c(OCCOC)cc23)c1 [erlotinib]
Procedure, shortened: (§1)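 Soluble protein was quantified by TMTpro 16plex LC-MS/MS after channel sums were equalised. It was obtained as the supernatant after 21,000xg for 90 min from pooled aliquots of K562 cells (2×10^6 cells/mL, 10 μM compound, 30 min) heated for 3 min across 48°C-58°C and extracted in PBS with 0.5% NP-40 at 4°C. Thermal stability values are relative to control samples and come from duplicates. They are given as log2 fold changes.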

[1] = compound: C1=CC(=CC=C1C2=NC3=C(N2)C=C(C=C3)C(=O)N)OC4=CC=C(C=C4)Cl
Procedure, shortened: as §1

[2] = compound: C1=CC2=NC=CN=C2C=C1/C=C/3\C(=O)NC(=O)S3
Procedure, shortened: as §1

[3] = compound: C1=CC=C(C=C1)C2=NC(=C(N2)C3=CC=NC=C3)C4=CC(=C(C=C4)Cl)O
Procedure, shortened: as §1

[4] = compound: C1CCN(C1)C(=O)NC2=CC=CC(=C2)NC3=NC=C(C(=N3)NCCC4=CN=CN4)Br
Procedure, shortened: as §1

[5] = compound: C1CN(CCC1(CC2=CC=C(C=C2)Cl)N)C3=NC=NC4=C3C=CN4
Procedure, shortened: as §1

ibrutinib = compound: C=CC(=O)N1CCC[C@@H](n2nc(-c3ccc(Oc4ccccc4)cc3)c3c(N)ncnc32)C1 [ibrutinib]
Procedure, shortened: as §1

ralimetinib = compound: CC(C)(C)Cn1c(N)nc2ccc(-c3[nH]c(C(C)(C)C)nc3-c3ccc(F)cc3)nc21 [ralimetinib]
Procedure, shortened: as §1

[6] = compound: CC(C)C1=C2N=C(C=C(N2N=C1)NCC3=CC=CC=C3)NCCCCCCN
Procedure, shortened: as §1

[7] = compound: CC(C)C[C@@H](C=O)NC(=O)[C@H](CC(C)C)NC(=O)[C@H](CC(C)C)NC(=O)OCc1ccccc1
Procedure, shortened: as §1

[8] = compound: CC1=C(C(CC(=O)N1)C2=CC=C(C=C2)C(F)(F)F)C(=O)NC3=C(C=C4C(=C3)C=NN4)F
Procedure, shortened: as §1

[9] = compound: CC1=C(C2=C(C=C1)C(=O)C3=CC=CC=C3N2CCCN)C
Procedure, shortened: as §1

[10] = compound: C/C(=N\NC(=O)C1=CC(=CC=C1)S(=O)(=O)N2CCOCC2)/C3=C(C=CC(=C3)Cl)O
Procedure, shortened: as §1

[11] = compound: C1=CC2=C(C=CC(=C2)/C=C\3/C(=O)NC(=NCC4=CC=CS4)S3)N=C1
Procedure, shortened: as §1

[12] = compound: C1=CC=C2C(=C1)C3=NNC4=CC=CC(=C43)C2=O
Procedure, shortened: as §1

[13] = compound: CC(=O)c1cnc2ccc(-c3cc(Cl)c(O)c(Cl)c3)nc2c1N[C@H]1CC[C@H](CN(C)C)CC1
Procedure, shortened: as §1

IRAK-1-4 Inhibitor I = compound: C1COCCN1CCN2C3=CC=CC=C3N=C2NC(=O)C4=CC(=CC=C4)[N+](=O)[O-] [IRAK-1-4 Inhibitor I]
Procedure, shortened: as §1

pinometostat = compound: CC(C)N(C[C@H]1O[C@@H](n2cnc3c(N)ncnc32)[C@H](O)[C@@H]1O)[C@H]1C[C@@H](CCc2nc3cc(C(C)(C)C)ccc3[nH]2)C1 [pinometostat]
Procedure, shortened: as §1

[14] = compound: C1=CC(=C(C=C1Cl)C2=NC3=NC=CN=C3C(=N2)NC4=CC=NC=C4)F
Procedure, shortened: as §1

[15] = compound: CC(C)(O)CC(=O)NCCn1ccc2ncnc(Nc3ccc(Oc4cccc(C(F)(F)F)c4)c(Cl)c3)c21
Procedure, shortened: as §1

## MCOLN3 (UniProt Q8TDD5)
erlotinib
  log2 fold change: 0.244
[1]
  log2 fold change: -0.016
[2]
  log2 fold change: 0.112
[3]
  log2 fold change: -0.049
[4]
  log2 fold change: 0.053
[5]
  log2 fold change: 0.107
ibrutinib
  log2 fold change: -0.17
ralimetinib
  log2 fold change: -0.057
[6]
  log2 fold change: 0.019
[7]
  log2 fold change: 0.029
[8]
  log2 fold change: 0.03
[9]
  log2 fold change: 0.08

## MED29 (UniProt Q9NX70)
erlotinib
  log2 fold change: -0.016
[10]
  log2 fold change: 0.008
[1]
  log2 fold change: 0.062
[11]
  log2 fold change: -0.089
[12]
  log2 fold change: -0.015
[13]
  log2 fold change: -0.215
[6]
  log2 fold change: -0.038
[8]
  log2 fold change: -0.08

## MBLAC1 (UniProt A4D2B0)
UniProt A4D2B0, sequence (A4D2B0 whole entry, looked up): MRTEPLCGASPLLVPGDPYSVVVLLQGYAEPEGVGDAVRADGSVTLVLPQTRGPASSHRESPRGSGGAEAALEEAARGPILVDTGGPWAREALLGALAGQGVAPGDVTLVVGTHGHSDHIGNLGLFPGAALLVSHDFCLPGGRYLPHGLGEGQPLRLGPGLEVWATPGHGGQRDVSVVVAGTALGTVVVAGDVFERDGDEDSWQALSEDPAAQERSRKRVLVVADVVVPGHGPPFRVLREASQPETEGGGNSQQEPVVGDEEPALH
erlotinib
  log2 fold change: 0.074
[10]
  log2 fold change: -0.042
[1]
  log2 fold change: 0.026
[11]
  log2 fold change: 0.036
[2]
  log2 fold change: 0.019
[3]
  log2 fold change: 0.002
[12]
  log2 fold change: -0.024
IRAK-1-4 Inhibitor I
  log2 fold change: 0.371
ibrutinib
  log2 fold change: -0.03
[13]
  log2 fold change: 0.001
ralimetinib
  log2 fold change: -0.074
[6]
  log2 fold change: 0.126
[7]
  log2 fold change: -0.011
pinometostat
  log2 fold change: -0.163

## IGFBP6 (UniProt P24592)
UniProt P24592, sequence (P24592 whole entry, looked up): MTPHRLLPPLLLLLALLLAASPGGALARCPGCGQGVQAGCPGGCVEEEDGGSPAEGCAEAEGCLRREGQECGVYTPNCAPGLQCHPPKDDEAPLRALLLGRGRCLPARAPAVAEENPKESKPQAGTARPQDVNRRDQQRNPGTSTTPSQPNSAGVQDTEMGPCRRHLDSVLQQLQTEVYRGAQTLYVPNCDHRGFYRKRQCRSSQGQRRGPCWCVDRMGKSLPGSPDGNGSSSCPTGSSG
[10]
  log2 fold change: -0.215
[11]
  log2 fold change: 0.057
[3]
  log2 fold change: 0.131
[12]
  log2 fold change: -0.19
[13]
  log2 fold change: -0.02
ralimetinib
  log2 fold change: -0.049
[7]
  log2 fold change: 0.097

## MCM10 (UniProt Q7L590)
erlotinib
  log2 fold change: -0.066
[14]
  log2 fold change: 0.205
[1]
  log2 fold change: 0.039
[2]
  log2 fold change: -0.054
[4]
  log2 fold change: -0.153
[5]
  log2 fold change: 0.125
IRAK-1-4 Inhibitor I
  log2 fold change: 0.096
ibrutinib
  log2 fold change: 0.018
[15]
  log2 fold change: -0.115
[6]
  log2 fold change: 0.015
pinometostat
  log2 fold change: -0.108
[8]
  log2 fold change: 0.07
[9]
  log2 fold change: -0.037

## MAML1 (UniProt Q92585)
UniProt Q92585, sequence (Q92585 whole entry, looked up): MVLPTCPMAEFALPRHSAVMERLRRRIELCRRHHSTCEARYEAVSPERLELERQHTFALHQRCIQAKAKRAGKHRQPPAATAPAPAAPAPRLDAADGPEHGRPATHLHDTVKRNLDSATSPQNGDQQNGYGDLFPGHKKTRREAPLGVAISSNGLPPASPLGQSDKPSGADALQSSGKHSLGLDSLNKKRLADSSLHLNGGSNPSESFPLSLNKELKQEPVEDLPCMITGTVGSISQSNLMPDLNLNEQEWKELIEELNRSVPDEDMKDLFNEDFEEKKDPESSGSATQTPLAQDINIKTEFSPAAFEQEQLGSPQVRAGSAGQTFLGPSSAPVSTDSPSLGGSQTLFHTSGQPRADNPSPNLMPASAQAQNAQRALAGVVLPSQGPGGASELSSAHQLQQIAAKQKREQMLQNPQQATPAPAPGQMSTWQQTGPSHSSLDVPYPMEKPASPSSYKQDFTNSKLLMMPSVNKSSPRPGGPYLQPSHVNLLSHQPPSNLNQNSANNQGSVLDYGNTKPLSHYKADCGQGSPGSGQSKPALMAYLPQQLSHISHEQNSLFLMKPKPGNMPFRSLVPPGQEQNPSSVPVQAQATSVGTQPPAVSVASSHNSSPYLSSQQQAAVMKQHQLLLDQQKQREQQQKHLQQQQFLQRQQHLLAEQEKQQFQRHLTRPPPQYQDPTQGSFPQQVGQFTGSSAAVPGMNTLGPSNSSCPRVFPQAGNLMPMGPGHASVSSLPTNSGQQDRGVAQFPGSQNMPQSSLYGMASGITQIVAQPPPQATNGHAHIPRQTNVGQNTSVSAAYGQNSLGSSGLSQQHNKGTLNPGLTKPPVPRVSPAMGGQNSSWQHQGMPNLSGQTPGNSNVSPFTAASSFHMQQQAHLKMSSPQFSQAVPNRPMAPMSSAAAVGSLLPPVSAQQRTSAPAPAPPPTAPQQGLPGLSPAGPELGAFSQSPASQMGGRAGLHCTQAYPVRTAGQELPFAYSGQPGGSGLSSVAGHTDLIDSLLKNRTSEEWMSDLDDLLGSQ
erlotinib
  log2 fold change: 0.369
[14]
  log2 fold change: 0.004
[1]
  log2 fold change: 0.082
[3]
  log2 fold change: -0.004
IRAK-1-4 Inhibitor I
  log2 fold change: 0.117
ralimetinib
  log2 fold change: 0.013
[15]
  log2 fold change: 0.02
[6]
  log2 fold change: 0.016
[7]
  log2 fold change: -0.043
pinometostat
  log2 fold change: -0.133

## MAPK11 (UniProt Q15759)
UniProt Q15759, sequence (Q15759 whole entry, looked up): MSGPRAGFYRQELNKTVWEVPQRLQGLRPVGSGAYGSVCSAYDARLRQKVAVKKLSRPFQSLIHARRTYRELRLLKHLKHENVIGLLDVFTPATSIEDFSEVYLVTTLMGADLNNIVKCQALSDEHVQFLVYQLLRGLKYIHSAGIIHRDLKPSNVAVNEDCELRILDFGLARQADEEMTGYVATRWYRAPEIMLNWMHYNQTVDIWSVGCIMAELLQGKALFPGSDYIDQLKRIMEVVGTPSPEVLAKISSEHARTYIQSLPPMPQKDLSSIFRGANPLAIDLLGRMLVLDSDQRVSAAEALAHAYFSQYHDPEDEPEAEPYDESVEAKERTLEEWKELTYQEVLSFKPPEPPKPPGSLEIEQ
erlotinib
  log2 fold change: 0.169
[1]
  log2 fold change: -0.28
[3]
  log2 fold change: 0.744
[4]
  log2 fold change: -0.56
[5]
  log2 fold change: 0.309
IRAK-1-4 Inhibitor I
  log2 fold change: -0.22
ralimetinib
  log2 fold change: 1.47 (active)
[6]
  log2 fold change: -0.853
[7]
  log2 fold change: -0.091
pinometostat
  log2 fold change: -0.111
[9]
  log2 fold change: 0.103

## LAPTM4B (UniProt Q86VI4)
UniProt Q86VI4, sequence (Q86VI4 whole entry, looked up): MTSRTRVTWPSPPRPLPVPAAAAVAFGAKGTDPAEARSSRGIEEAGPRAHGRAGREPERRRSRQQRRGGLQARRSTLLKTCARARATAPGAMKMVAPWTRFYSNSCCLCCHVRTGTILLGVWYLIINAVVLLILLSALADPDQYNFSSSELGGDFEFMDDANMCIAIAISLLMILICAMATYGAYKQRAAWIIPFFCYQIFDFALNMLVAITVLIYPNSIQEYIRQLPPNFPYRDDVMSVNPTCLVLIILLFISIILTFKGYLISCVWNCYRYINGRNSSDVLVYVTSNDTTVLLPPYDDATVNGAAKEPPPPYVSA
erlotinib
  log2 fold change: -0.074
[1]
  log2 fold change: -0.054
[2]
  log2 fold change: 0.093
ibrutinib
  log2 fold change: 0.019
[6]
  log2 fold change: 0.141

## MED25 isoform 3 (UniProt Q71SY5)
UniProt Q71SY5, sequence (Q71SY5 whole entry, looked up): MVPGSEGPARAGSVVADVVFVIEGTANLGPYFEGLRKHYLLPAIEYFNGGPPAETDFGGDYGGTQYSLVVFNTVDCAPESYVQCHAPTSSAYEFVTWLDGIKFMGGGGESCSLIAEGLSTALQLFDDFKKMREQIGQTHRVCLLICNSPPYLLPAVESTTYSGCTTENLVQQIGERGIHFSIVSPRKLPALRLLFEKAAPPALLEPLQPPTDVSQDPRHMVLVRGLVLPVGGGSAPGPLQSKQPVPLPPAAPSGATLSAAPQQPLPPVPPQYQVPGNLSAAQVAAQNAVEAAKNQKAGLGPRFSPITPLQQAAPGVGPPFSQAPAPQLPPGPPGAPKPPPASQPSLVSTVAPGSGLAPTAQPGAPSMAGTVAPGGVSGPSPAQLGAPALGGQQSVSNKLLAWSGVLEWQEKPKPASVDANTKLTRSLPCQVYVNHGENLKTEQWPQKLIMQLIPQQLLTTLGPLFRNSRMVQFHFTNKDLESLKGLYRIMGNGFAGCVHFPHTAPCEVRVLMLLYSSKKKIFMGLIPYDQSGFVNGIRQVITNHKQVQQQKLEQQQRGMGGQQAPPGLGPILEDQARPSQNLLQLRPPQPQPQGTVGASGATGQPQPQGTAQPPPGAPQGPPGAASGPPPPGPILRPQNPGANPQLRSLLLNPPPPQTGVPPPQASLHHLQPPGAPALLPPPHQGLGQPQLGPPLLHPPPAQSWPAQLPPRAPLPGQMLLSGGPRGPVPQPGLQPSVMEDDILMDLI
erlotinib
  log2 fold change: -0.038
[10]
  log2 fold change: 0.026
[1]
  log2 fold change: 0.005
[11]
  log2 fold change: 0.048
[2]
  log2 fold change: -0.031
[3]
  log2 fold change: 0.062
[12]
  log2 fold change: 0.057
[4]
  log2 fold change: 0.057
[5]
  log2 fold change: 0.07
IRAK-1-4 Inhibitor I
  log2 fold change: -0.087
ibrutinib
  log2 fold change: 0.039
[13]
  log2 fold change: -0.086
ralimetinib
  log2 fold change: -0.099
[6]
  log2 fold change: 0.016
[7]
  log2 fold change: -0.061
pinometostat
  log2 fold change: 0.173
[8]
  log2 fold change: -0.03
[9]
  log2 fold change: 0.053

## KIF13A isoform 4 (UniProt Q9H1H9)
[10]
  log2 fold change: 0.21
[11]
  log2 fold change: 0.161
[12]
  log2 fold change: 0.021
[13]
  log2 fold change: 0.123

## LOX (UniProt P28300)
UniProt P28300, sequence (P28300 whole entry, looked up): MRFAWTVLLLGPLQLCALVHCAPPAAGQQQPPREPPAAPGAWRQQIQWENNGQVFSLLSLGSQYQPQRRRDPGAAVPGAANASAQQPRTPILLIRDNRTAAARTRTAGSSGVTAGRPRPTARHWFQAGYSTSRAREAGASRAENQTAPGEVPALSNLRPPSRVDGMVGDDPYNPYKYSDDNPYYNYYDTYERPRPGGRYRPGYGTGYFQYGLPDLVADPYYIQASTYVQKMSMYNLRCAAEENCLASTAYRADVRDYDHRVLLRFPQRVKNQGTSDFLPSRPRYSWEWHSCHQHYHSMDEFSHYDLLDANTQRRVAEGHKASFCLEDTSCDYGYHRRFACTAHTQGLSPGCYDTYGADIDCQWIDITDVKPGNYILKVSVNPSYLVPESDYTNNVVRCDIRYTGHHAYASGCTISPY
erlotinib
  log2 fold change: -0.245
[1]
  log2 fold change: 0.315
[2]
  log2 fold change: 0.038
ibrutinib
  log2 fold change: 0.074
[6]
  log2 fold change: -0.218
[8]
  log2 fold change: 0.144

## MAP4K4 isoform 6 (UniProt O95819)
[4]
  log2 fold change: -0.168
[5]
  log2 fold change: -0.025
[8]
  log2 fold change: -0.033
[9]
  log2 fold change: 0.143

## LSR isoform 3 (UniProt Q86X29)
UniProt Q86X29, sequence (Q86X29 whole entry, looked up): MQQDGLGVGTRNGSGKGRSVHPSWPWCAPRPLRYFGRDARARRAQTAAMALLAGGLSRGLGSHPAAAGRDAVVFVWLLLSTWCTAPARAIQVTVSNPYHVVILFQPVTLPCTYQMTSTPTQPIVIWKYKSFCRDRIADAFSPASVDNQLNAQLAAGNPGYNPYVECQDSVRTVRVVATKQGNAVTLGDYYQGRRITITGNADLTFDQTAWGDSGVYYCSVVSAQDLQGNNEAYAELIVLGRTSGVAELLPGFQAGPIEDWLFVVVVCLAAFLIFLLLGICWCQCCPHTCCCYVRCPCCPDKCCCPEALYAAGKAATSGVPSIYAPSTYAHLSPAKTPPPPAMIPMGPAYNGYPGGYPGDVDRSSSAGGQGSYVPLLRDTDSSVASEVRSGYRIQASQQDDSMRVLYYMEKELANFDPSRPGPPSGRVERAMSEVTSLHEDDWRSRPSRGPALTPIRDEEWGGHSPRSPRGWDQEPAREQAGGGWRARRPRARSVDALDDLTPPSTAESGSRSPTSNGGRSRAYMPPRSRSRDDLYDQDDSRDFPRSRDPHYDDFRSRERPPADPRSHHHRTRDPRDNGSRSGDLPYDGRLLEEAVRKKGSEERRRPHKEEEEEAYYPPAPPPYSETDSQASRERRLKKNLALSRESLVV
[4]
  log2 fold change: -0.169
[5]
  log2 fold change: 0.25
[9]
  log2 fold change: -0.106

## MAPRE3 isoform 2 (UniProt Q9UPY8)
UniProt Q9UPY8, sequence (Q9UPY8 whole entry, looked up): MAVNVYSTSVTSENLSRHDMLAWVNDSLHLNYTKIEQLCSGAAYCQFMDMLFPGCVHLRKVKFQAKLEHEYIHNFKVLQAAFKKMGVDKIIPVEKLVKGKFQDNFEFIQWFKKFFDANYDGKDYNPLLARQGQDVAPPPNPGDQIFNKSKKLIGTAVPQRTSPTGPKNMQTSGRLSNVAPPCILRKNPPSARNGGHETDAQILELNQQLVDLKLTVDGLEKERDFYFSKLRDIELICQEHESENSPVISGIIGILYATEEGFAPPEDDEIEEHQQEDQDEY
[10]
  log2 fold change: -0.003
[11]
  log2 fold change: -0.18
[12]
  log2 fold change: -0.073
[4]
  log2 fold change: 0.012
[5]
  log2 fold change: -0.097
IRAK-1-4 Inhibitor I
  log2 fold change: -0.384
[13]
  log2 fold change: -0.139
pinometostat
  log2 fold change: -0.101
[8]
  log2 fold change: 0.029
[9]
  log2 fold change: 0.109

## LSR (UniProt M0QZL9)
[14]
  log2 fold change: 0.029
[15]
  log2 fold change: 0.057

## IKZF1 (UniProt R9R4D9)
[4]
  log2 fold change: -0.055
[5]
  log2 fold change: -0.13
IRAK-1-4 Inhibitor I
  log2 fold change: -0.1
pinometostat
  log2 fold change: -0.103
[9]
  log2 fold change: 0.385

## MARCHF3 (UniProt Q86UD3)
[14]
  log2 fold change: -0.188
[2]
  log2 fold change: -0.073
ibrutinib
  log2 fold change: 0.073
[15]
  log2 fold change: -0.133
[8]
  log2 fold change: -0.058

## KIZ (UniProt Q2M2Z5)
UniProt Q2M2Z5, sequence (Q2M2Z5 whole entry, looked up): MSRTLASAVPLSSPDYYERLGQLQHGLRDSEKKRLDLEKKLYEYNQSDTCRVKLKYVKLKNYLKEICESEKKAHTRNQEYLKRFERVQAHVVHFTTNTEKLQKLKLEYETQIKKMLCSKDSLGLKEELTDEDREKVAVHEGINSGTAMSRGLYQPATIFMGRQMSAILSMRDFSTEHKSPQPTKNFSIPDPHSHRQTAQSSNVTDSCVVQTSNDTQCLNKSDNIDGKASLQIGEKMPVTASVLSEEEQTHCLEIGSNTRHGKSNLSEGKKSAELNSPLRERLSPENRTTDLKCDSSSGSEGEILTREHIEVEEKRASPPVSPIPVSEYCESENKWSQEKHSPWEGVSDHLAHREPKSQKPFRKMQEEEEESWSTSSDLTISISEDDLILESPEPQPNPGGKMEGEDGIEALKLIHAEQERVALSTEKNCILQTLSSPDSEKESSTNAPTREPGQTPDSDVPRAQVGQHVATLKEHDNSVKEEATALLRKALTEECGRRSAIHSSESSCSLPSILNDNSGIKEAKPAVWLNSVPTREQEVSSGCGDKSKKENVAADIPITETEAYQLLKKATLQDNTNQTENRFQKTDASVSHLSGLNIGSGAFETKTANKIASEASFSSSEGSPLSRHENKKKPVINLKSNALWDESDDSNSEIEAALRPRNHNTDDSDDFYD
[10]
  log2 fold change: 0.018
[11]
  log2 fold change: 0.077
[3]
  log2 fold change: 0.103
[12]
  log2 fold change: -0.01
IRAK-1-4 Inhibitor I
  log2 fold change: -0.075
[13]
  log2 fold change: 0.039
ralimetinib
  log2 fold change: 0.06
[7]
  log2 fold change: -0.107
pinometostat
  log2 fold change: 0.099

## MFSD11 (UniProt O43934)
[10]
  log2 fold change: 0.001
[14]
  log2 fold change: 0.007
[11]
  log2 fold change: 0.047
[2]
  log2 fold change: 0.043
[12]
  log2 fold change: -0.067
[4]
  log2 fold change: 0.06
[5]
  log2 fold change: 0.219
IRAK-1-4 Inhibitor I
  log2 fold change: 0.015
ibrutinib
  log2 fold change: 0.006
[13]
  log2 fold change: -0.029
[15]
  log2 fold change: -0.008
pinometostat
  log2 fold change: -0.009
[8]
  log2 fold change: 0.031
[9]
  log2 fold change: 0.095
